aSyn 5UTR act – Activators working through SNCA 5'UTR binding (MLPCN) | alpha-synuclein 5'UTR reporter, activators screen | activity score, % (tested at 7.5 µM), hits read low | 300,000 tested, 7.1% active; in the data active means activity score below about -60%
* = called active by the depositor. These entries were drawn from the full list.

SMILES | aSyn 5UTR act
CC(C)c1ccc(NC(=O)c2ccc3snnc3c2)cc1 | -117*
CN(C)CCCNc1c2ccccc2nc2ccccc12 | 71
Cc1ccc(NC(=O)c2ccc(Cl)cc2Cl)cc1O | -170*
Cc1ccc(S(=O)(=O)Nc2nc3ccccc3nc2NCc2ccco2)cc1 | -180*
Cc1ccc(NC(=O)c2cc3ccccc3o2)nc1 | -95*
CC1(C)Cc2nc3sc4c(=O)n(CC(=O)NCc5ccco5)cnc4c3cc2CO1 | -100*
O=C(Nc1nccs1)c1ccc(Br)o1 | -102*
O=C(NCCc1ccc(F)cc1)Nc1ccc2c(c1)OCO2 | -139*
Cc1cc(C)c2cc(CN(CC3CCCO3)S(=O)(=O)c3ccc4c(c3)OCCO4)c(=O)[nH]c2c1 (stereo not given) | -94*
CC1CC/C(=C\c2ccc3c(c2)OCO3)C(=O)/C1=C/c1ccc2c(c1)OCO2 (stereo not given) | -80*
Cc1ccc(N=Nc2c(N)n(-c3ccccc3)[nH]c2=O)cc1 | -154*
O=C(Nc1ccc2c(c1)OCO2)Nc1ccccn1 | -86*
Cc1cc(-c2nnc(CSc3nnc(NC(=O)c4ccc(C(C)(C)C)cc4)s3)o2)ccc1[N+](=O)[O-] | -110*
COc1ccc(-c2oc3ncn(CCN4CCOCC4)c(=N)c3c2-c2ccc(OC)cc2)cc1 | 74
Cc1ccc(O)c(C=Nc2cc(C)ccc2O)c1 | -92*
c1ccc(N2CCN(c3nc4ccccc4[nH]3)CC2)nc1 | -136*
Cc1nc(N)sc1C(=O)N/N=C/c1ccccc1[N+](=O)[O-] | -133*
N#C/C(=N\Nc1ccccc1[N+](=O)[O-])C(=N)N1CCCCC1 | -112*
Fc1ccc(-c2csc(Nc3ccccn3)n2)cc1 | -77*
Cc1nc(NCc2ccccc2)sc1C(=O)Nc1ccccc1 | -148*
COc1cccc(N2CCN(c3cnc4ccccc4n3)CC2)c1 | -116*
C=CCN(CC=C)C(=O)C1CCN(Cc2ccc(OCc3ccccc3)cc2)CC1 | -97*
Nc1ccc2oc3ccccc3c2c1 | -101*
Cc1ccc(/C=N/N=C/c2ccc(C)cc2)cc1 | -110*
O=C(CNC(=O)c1cccc(F)c1)N/N=C/c1ccc([N+](=O)[O-])s1 | -105*
SMILES | aSyn 5UTR act
CC(=O)c1ccc(NC(=S)NCc2ccco2)cc1 | -67*
COc1c(C(=O)Nc2ccc(Br)cn2)ccc2ccccc12 | -167*
COCCNC(=O)c1ccc2c3n(nc2c1)-c1ccccc1CO3 | -108*
O=C(CSc1ccccn1)Nc1ccc2c(c1)C(=O)c1ccccc1C2=O | -68*
Cn1ccc(C(=O)Oc2ccc(C(=O)Nc3ccc(F)cc3F)cc2)n1 | -122*
Cc1nc(N)sc1C(=O)N/N=C/c1c[nH]c2ccccc12 | -79*
Cc1sc2c(c1C)CN(Cc1ccncc1)CN2C(=O)c1ccco1 | -93*
COCCCC1CCN(C(=O)c2cc(COc3cc(C)ccc3C)on2)CC1 | -180*
Cc1ccc(/C=N/NC(=O)c2ccccn2)o1 | -74*
COc1cccc(-c2csc(NC(=O)C3CC3)n2)c1 | -161*
CCCOc1ccc(/C=N/Nc2ccccc2[N+](=O)[O-])c(OCCC)c1 | -133*
O=C(N/N=C/c1ccc([N+](=O)[O-])o1)c1cc(-c2ccncc2)nc2ccccc12 | -67*
O=C(O)CC1=C(Nc2ccccc2)C(=O)N(c2ccccc2)C1c1ccc(Br)cc1 (stereo not given) | -104*
Cc1cc(C)c2sc(NC(=O)c3ccc([N+](=O)[O-])o3)nc2c1 | -110*
CCCCCC(=O)Nc1ccc2oc(-c3cccnc3)nc2c1 | -75*
O=C1CC(/C=C/c2ccc([N+](=O)[O-])cc2)=Nc2ccccc2N1 | -112*
O=c1c2ccccc2oc2cc(NCCCN3CCOCC3)ccc12 | -127*
Cc1cc(N2CCN(C)CC2)nc2ccc(NC(=S)N3CCCCC3)cc12 | -85*
Cc1cc(C(=O)COC(=O)c2ccc(O)cc2)c(C)n1-c1ccccc1F | -78*
Cc1ccc(NC(=O)CNC(=O)c2ccccc2F)cc1Cl | -69*
Cc1ccc2c(COC(=O)c3ccccc3Br)cc(=O)oc2c1 | -179*
CCOC(=O)c1cc2c(=O)c3cc(C)ccc3oc2nc1C | -114*
Brc1cccc(OCCSc2ncccn2)c1 | -69*
CSc1ccccc1C(=O)Nc1ccc(C)c(C)c1 | -130*
O=C(O)C(=O)/C(=C\c1ccccc1)c1ccc2ccccc2n1 | -90*
SMILES | aSyn 5UTR act
CCCN(CCC)CCCNC(=O)c1cc2c(=O)n(CC)c3ccccc3c2s1 | -300*
CCN(C(=O)c1ccco1)c1nc(-c2ccc(OC)cc2)cs1 | -159*
COc1ccc(C(=O)NCC(=O)N/N=C/C(C)=C/c2ccco2)cc1OC | -62*
COc1ccc(C)cc1N(C(=O)COc1ccccc1)c1nc2ccccc2s1 | -92*
CCCN1C=CC(=C/C=C(\C#N)C(=O)OCC)C=C1 | -157*
O=C(Nc1cccc(-c2nc3cc(Cl)ccc3o2)c1)C1CCCO1 (stereo not given) | -72*
O=C(c1ccc(Br)cc1)C(CN1CCOCC1)c1ccccc1 (stereo not given) | -152*
COC(=O)c1ccc2c(=O)n3c(nc2c1)SCC(c1ccccc1)=N3 | -112*
COc1ccc(NC(=S)Nn2cnnc2)cc1OC | -95*
O=C(c1ccc(F)cc1)c1ccc(N2CCCCC2)cc1 | -145*
Cc1ccc(-c2nn3c(C)nnc3s2)cc1N | -79*
Nc1c(C(=O)c2ccc(Cl)cc2)sc2nc3c(cc12)CCC3 | -108*
COc1cccc(NC(=O)NC2CCCCCCC2)c1 | -132*
COc1cccc(C(=O)Nc2ccc3[nH]ncc3c2)c1 | -76*
O=C(Nc1ccccc1)c1ccc(OC(=O)c2ccccc2)cc1 | -63*
COc1ccc(/C=C2\CCc3ccccc3C2=O)cc1CN1CCOCC1 | 62
CC1CCCN(S(=O)(=O)c2ccc(C(=O)Nc3nnc(-c4ccccc4Cl)o3)cc2)C1 (stereo not given) | 78
Cc1csc(SCC(=O)Nc2sccc2C(N)=O)n1 | -110*
CCC(C)(C)NC(=O)CCCSc1nc2ccccc2s1 | -154*
Cc1cc(SCC(=O)c2cc3ccccc3o2)nc2ccccc12 | -73*
Cc1ccc2oc(C(=O)NCC(c3ccco3)N(C)C)c(C)c2c1 (stereo not given) | -73*
c1csc(C2=NNC(=NC3CCCCC3)SC2)c1 | -165*
Cc1cc(C)nc(NC(=S)Nc2ccc(F)cc2F)c1 | -62*
Cc1cccc(-c2noc(-c3cc4ccccc4oc3=O)n2)c1 | -158*
Cc1ccc(Nc2nnc(SCC3CCCCO3)s2)cc1 (stereo not given) | -137*
SMILES | aSyn 5UTR act
COc1ccc2c(c1)c(/C=N/Nc1ccc(C(=O)O)cc1)c(C)n2C | -75*
Cc1ccc(C(=O)NCCc2c[nH]c3ccccc23)c(C)c1 | -104*
COc1cc(-c2nc3ccccc3s2)ccc1O | -222*
COc1ccc(-c2csc(Nc3cccc(C)n3)n2)cc1 | -232*
CCOC(=O)C(=Cc1ccc(OCc2ccc([N+](=O)[O-])cc2)c(OC)c1)C(=O)OCC | -267*
Cc1ccc(-c2nnc(NC(=O)c3ccc([N+](=O)[O-])o3)o2)c(C)c1 | -64*
Cc1cccc(/C(N)=N/OC(=O)CCCc2ccccc2)c1 | -89*
O=c1c2ccccc2sc2ccc(NCCCN3CCOCC3)cc12 | -158*
COc1cc(/C=C(/C#N)c2nc3ccccc3[nH]2)ccc1OCC(=O)Nc1ccccc1C(C)C | 103
Cc1cc(C)nc(SCC2COc3ccccc3O2)n1 (stereo not given) | -71*
CCOc1ccc(C(=O)CSCCC(=O)O)cc1 | 68
Nc1nc2c(ccc3ccccc32)s1 | -72*
O=C(O)c1cccc(N/N=C/c2cccs2)c1 | 96
O=C(Nc1ccc2nc(-c3cccs3)[nH]c2c1)c1ccco1 | -183*

Compound activity deposited in PubChem BioAssay by Broad Institute.
